# According to PubChem BioAssay AID1159580 (chemical genetic matrix, 2015):
# About 2,000 (36%) of roughly 5,500 compounds were called active. Inconclusive results (about 18%) are left out. Some of the results follow. Values without a mark were called inactive. Cut-off read from the data, not from the text of the source: active = normalized growth mostly below about 0.91 (no sharp cut-off); inconclusive = no clear call, values can overlap the other calls; inactive = mostly above about 0.92.
# Experiment: chemical genetic growth profiling, strain panel (AID 1159580);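 note: tested at 20 µM; growth read once vehicle control cultures reached saturation at 30 °C; 1 = growth at the plate median or of vehicle wells; lower values mean less growth of the strain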
# Conditions: S. cerevisiae deletion strains, growth OD
# [1] = locus YAR019C, strain CDC15, active compounds read low
# [2] = locus YBL105C, strain PKC1, active compounds read low
# [3] = locus YBR135W, strain CKS1, active compounds read low
# [4] = locus YBR136W, strain MEC1, active compounds read low
# [5] = locus YBR160W, strain CDC28, active compounds read low
# [6] = locus YDL017W, strain CDC7, active compounds read low
# [7] = locus YDL028C, strain MPS1, active compounds read low
# [8] = locus YDL101C, strain DUN1, active compounds read low
# [9] = locus YDL108W, strain KIN28, active compounds read low
# [10] = locus YDL132W, strain cdc53, active compounds read low
# [11] = locus YDL214C, strain PRR2, active compounds read low
# [12] = locus YDR052C, strain DBF4, active compounds read low
# [13] = locus YDR054C, strain cdc34, active compounds read low
# [14] = locus YDR226W, strain ADK1, active compounds read low
# [15] = locus YDR477W, strain SNF1, active compounds read low
# [16] = locus YER123W, strain YCK3, active compounds read low
# [17] = locus YER133W, strain GLC7, active compounds read low
# [18] = locus YFL009W, strain cdc4, active compounds read low
# [19] = locus YFL029C, strain CAK1, active compounds read low
# [20] = locus YFR003C, strain YPI1, active compounds read low
# [21] = locus YFR019W, strain FAB1, active compounds read low
# [22] = locus YFR028C, strain CDC14, active compounds read low
# [23] = locus YGR040W, strain KSS1, active compounds read low
# [24] = locus YGR052W, strain FMP48, active compounds read low
# [25] = locus YGR092W, strain DBF2, active compounds read low
# [26] = locus YHR030C, strain SLT2, active compounds read low
# [27] = locus YHR079C, strain IRE1, active compounds read low
# [28] = locus YHR082C, strain KSP1, active compounds read low
# [29] = locus YHR205W, strain SCH9, active compounds read low
# [30] = locus YIL147C, strain SLN1, active compounds read low
# [31] = locus YJL095W, strain BCK1, active compounds read low
# [32] = locus YJL128C, strain PBS2, active compounds read low
# [33] = locus YJL157C, strain FAR1, active compounds read low
# [34] = locus YJR016C, strain ILV3, active compounds read low
# [35] = locus YJR066W, strain TOR1 (second series), active compounds read low
# [36] = locus YJR066W, strain TOR1, active compounds read low
# [37] = locus YKL048C, strain ELM1, active compounds read low
# [38] = locus YKL067W, strain YNK1, active compounds read low
# [39] = locus YKL101W, strain HSL1, active compounds read low
# [40] = locus YKL193C, strain SDS22, active compounds read low
# [41] = locus YKL203C, strain TOR2, active compounds read low
# [42] = locus YLR113W, strain HOG1, active compounds read low
# [43] = locus YLR133W, strain CKI1, active compounds read low
# [44] = locus YLR403W, strain SFP1, active compounds read low
# [45] = locus YML070W, strain DAK1, active compounds read low
# [46] = locus YMR001C, strain CDC5, active compounds read low
# [47] = locus YMR205C, strain PFK2 (second series), active compounds read low
# [48] = locus YMR277W, strain FCP1, active compounds read low
# [49] = locus YNL006W, strain LST8, active compounds read low
# [50] = locus YNL020C, strain ARK1, active compounds read low
# [51] = locus YNL161W, strain CBK1, active compounds read low
# [52] = locus YNL183C, strain NPR1, active compounds read low
# [53] = locus YNL207W, strain RIO2, active compounds read low
# [54] = locus YNL222W, strain SSU72, active compounds read low
# [55] = locus YNL307C, strain MCK1 (second series), active compounds read low
# [56] = locus YOL078W, strain AVO1, active compounds read low
# [57] = locus YOL136C, strain PFK27, active compounds read low
# [58] = locus YOR061W, strain CKA2, active compounds read low
# [59] = locus YOR119C, strain RIO1, active compounds read low
# [60] = locus YOR231W, strain MKK1, active compounds read low
# [61] = locus YOR329C, strain SCD5, active compounds read low
# [62] = locus YPL031C, strain PHO85, active compounds read low
# [63] = locus YPL153C, strain RAD53, active compounds read low
# [64] = locus YPL204W, strain HRR25, active compounds read low
# [65] = locus YPL209C, strain IPL1, active compounds read low
# [66] = locus YPL256C, strain CLN2, active compounds read low
# [67] = locus YPR025C, strain CCL1, active compounds read low
# [68] = locus YPR106W, strain ISR1, active compounds read low
# [69] = locus YPR111W, strain DBF20, active compounds read low
# [70] = strain NNK1, active compounds read low
# [71] = strain TSCII, active compounds read low
smiles,measurement,setting,value
Cc1cc(C(=O)O/N=C(/N)c2ccc([N+](=O)[O-])o2)no1,normalized growth,[1],0.961
same,normalized growth,[2],0.968
same,normalized growth,[3],0.963
same,normalized growth,[4],0.962
same,normalized growth,[5],0.951
same,normalized growth,[6],0.963
same,normalized growth,[7],0.931
same,normalized growth,[8],0.964
same,normalized growth,[9],0.949
same,normalized growth,[10],0.968
same,normalized growth,[11],0.887
same,normalized growth,[12],0.919
same,normalized growth,[13],0.991
same,normalized growth,[14],0.927
same,normalized growth,[15],0.918
same,normalized growth,[16],0.87
same,normalized growth,[17],0.963
same,normalized growth,[18],0.97
same,normalized growth,[19],0.965
same,normalized growth,[20],0.955
same,normalized growth,[21],0.877
same,normalized growth,[22],0.938
same,normalized growth,[23],0.848
same,normalized growth,[24],0.869
same,normalized growth,[25],0.178 (active)
same,normalized growth,[26],0.218 (active)
same,normalized growth,[27],0.832
same,normalized growth,[28],0.892
same,normalized growth,[29],0.745
same,normalized growth,[30],0.946
same,normalized growth,[31],0.796
same,normalized growth,[32],0.895
same,normalized growth,[33],0.914
same,normalized growth,[34],0.953
same,normalized growth,[35],0.822
same,normalized growth,[36],0.809
same,normalized growth,[37],0.831
same,normalized growth,[38],0.868
same,normalized growth,[39],0.83
same,normalized growth,[40],0.962
same,normalized growth,[41],0.99
same,normalized growth,[42],0.757 (active)
same,normalized growth,[43],0.894
same,normalized growth,[44],0.927
same,normalized growth,[45],0.846
same,normalized growth,[46],0.963
same,normalized growth,[47],0.938
same,normalized growth,[48],0.941
same,normalized growth,[49],0.979
same,normalized growth,[50],0.885
same,normalized growth,[51],0.967
same,normalized growth,[52],0.898
same,normalized growth,[53],0.948
same,normalized growth,[54],0.957
same,normalized growth,[55],0.825
same,normalized growth,[56],0.952
same,normalized growth,[57],0.873
same,normalized growth,[58],0.866
same,normalized growth,[59],0.888
same,normalized growth,[60],0.567 (active)
same,normalized growth,[61],0.965
same,normalized growth,[62],0.92
same,normalized growth,[63],0.949
same,normalized growth,[64],0.946
same,normalized growth,[65],0.964
same,normalized growth,[66],0.741 (active)
same,normalized growth,[67],0.97
same,normalized growth,[68],0.936
same,normalized growth,[69],0.896
same,normalized growth,[70],0.94
same,normalized growth,[71],0.965
N/C(=N\OC(=O)c1ccno1)c1ccc(C(F)(F)F)cc1,normalized growth,"locus YAL013W, strain DEP1, active compounds read low",0.951
same,normalized growth,"locus YBR229C, strain ROT2, active compounds read low",0.992
same,normalized growth,"locus YCL061C, strain MRC1, active compounds read low",0.974
same,normalized growth,[8],1.02
same,normalized growth,"locus YDR150W, strain NUM1, active compounds read low",0.978
same,normalized growth,"locus YEL061C, strain CIN8, active compounds read low",1
same,normalized growth,"locus YGR078C, strain PAC10, active compounds read low",0.971
same,normalized growth,"locus YGR229C, strain SMI1, active compounds read low",1.02
same,normalized growth,[26],0.888
same,normalized growth,"locus YHR087W, strain rtc3, active compounds read low",0.966
same,normalized growth,"locus YJL187C, strain SWE1, active compounds read low",0.993
same,normalized growth,"locus YJR043C, strain POL32, active compounds read low",0.988
same,normalized growth,"locus YJR075W, strain HOC1, active compounds read low",1.01
same,normalized growth,"locus YKL190W, strain CNB1, active compounds read low",1.01
same,normalized growth,"locus YLR039C, strain RIC1, active compounds read low",0.91
same,normalized growth,"locus YLR058C, strain SHM2 (second series), active compounds read low",0.988
same,normalized growth,"locus YLR085C, strain ARP6, active compounds read low",1.06
same,normalized growth,"locus YLR262C, strain YPT6, active compounds read low",0.944
same,normalized growth,"locus YML094W, strain GIM5, active compounds read low",0.95
same,normalized growth,"locus YMR219W, strain ESC1, active compounds read low",0.996
same,normalized growth,"locus YMR263W, strain SAP30, active compounds read low",0.98
same,normalized growth,"locus YMR307W, strain GAS1, active compounds read low",1.17
same,normalized growth,"locus YNL153C, strain GIM3, active compounds read low",0.973
same,normalized growth,"locus YNL298W, strain CLA4 (second series), active compounds read low",0.949
same,normalized growth,"locus YNL322C, strain KRE1, active compounds read low",0.987
same,normalized growth,"locus YNR030W, strain Alg12, active compounds read low",0.939
same,normalized growth,"locus YOL006C, strain TOP1, active compounds read low",0.939
same,normalized growth,"locus YPL055C, strain LGE1, active compounds read low",0.839
same,normalized growth,"locus YPL241C, strain CIN2, active compounds read low",1.03
same,normalized growth,"locus YPR135W, strain CTF4, active compounds read low",0.82
Cc1cc(C(=O)O/N=C(/N)c2ccc(C(C)(C)C)cc2)no1,normalized growth,[1],0.972
same,normalized growth,[2],0.979
same,normalized growth,[3],0.975
same,normalized growth,[4],0.985
same,normalized growth,[5],0.979
same,normalized growth,[6],0.993
same,normalized growth,[7],0.971
same,normalized growth,[8],0.993
same,normalized growth,[9],0.976
same,normalized growth,[10],0.975
same,normalized growth,[11],0.909
same,normalized growth,[12],0.986
same,normalized growth,[13],0.963
same,normalized growth,[14],0.983
same,normalized growth,[15],0.911
same,normalized growth,[16],0.901
same,normalized growth,[17],0.882
same,normalized growth,[18],0.952
same,normalized growth,[19],0.969
same,normalized growth,[20],0.986
same,normalized growth,[21],0.922
same,normalized growth,[22],0.98
same,normalized growth,[23],0.956
same,normalized growth,[24],0.958
same,normalized growth,[25],0.906
same,normalized growth,[26],0.77 (active)
same,normalized growth,[27],0.789
same,normalized growth,[28],0.939
same,normalized growth,[29],0.822
same,normalized growth,[30],0.982
same,normalized growth,[31],0.772
same,normalized growth,[32],0.938
same,normalized growth,[33],0.923
same,normalized growth,[34],0.98
same,normalized growth,[35],0.738
same,normalized growth,[36],0.722
same,normalized growth,[37],1.05
same,normalized growth,[38],0.921
same,normalized growth,[39],1.01
same,normalized growth,[40],0.978
same,normalized growth,[41],0.88
same,normalized growth,[42],0.789 (active)
same,normalized growth,[43],0.943
same,normalized growth,[44],0.852
same,normalized growth,[45],0.915
same,normalized growth,[46],0.974
same,normalized growth,[47],0.916
same,normalized growth,[48],0.961
same,normalized growth,[49],0.972
same,normalized growth,[50],0.942
same,normalized growth,[51],0.983
same,normalized growth,[52],0.782
same,normalized growth,[53],0.979
same,normalized growth,[54],0.969
same,normalized growth,[55],0.939
same,normalized growth,[56],0.979
same,normalized growth,[57],0.959
same,normalized growth,[58],0.93
same,normalized growth,[59],0.911
same,normalized growth,[60],0.803
same,normalized growth,[61],0.987
same,normalized growth,[62],0.901
same,normalized growth,[63],0.893
same,normalized growth,[64],0.914
same,normalized growth,[65],0.974
same,normalized growth,[66],0.884
same,normalized growth,[67],0.973
same,normalized growth,[68],0.98
same,normalized growth,[69],0.964
same,normalized growth,[70],0.999
same,normalized growth,[71],0.966
